Assay outcomes: PubChem BioAssay, Broad Institute
PD-1 reverse act: activators reversing PD-1 mediated T-cell inhibition, primary screen, luminescence, primary human CD4 T cells, PD-L1 beads. activation, % (no concentration beside the values). CellTiter-Glo 96 h. 29,000 tested, under 10 active; call rule not given here
STK33 kin inh: STK33 kinase inhibitors, primary screen, biochemical, luminescence, ADP-Glo, MBP substrate. 27,000 tested, 0.44% active. AID 2322, 2010. Serine/threonine-protein kinase 33 (Homo sapiens), Q9BYT3. inhibition, % at 12.5 µM; in the data active = inhibition above about 20%; inconclusive = no clear call, values can overlap the other calls
Target sequence (Q9BYT3 whole entry, looked up): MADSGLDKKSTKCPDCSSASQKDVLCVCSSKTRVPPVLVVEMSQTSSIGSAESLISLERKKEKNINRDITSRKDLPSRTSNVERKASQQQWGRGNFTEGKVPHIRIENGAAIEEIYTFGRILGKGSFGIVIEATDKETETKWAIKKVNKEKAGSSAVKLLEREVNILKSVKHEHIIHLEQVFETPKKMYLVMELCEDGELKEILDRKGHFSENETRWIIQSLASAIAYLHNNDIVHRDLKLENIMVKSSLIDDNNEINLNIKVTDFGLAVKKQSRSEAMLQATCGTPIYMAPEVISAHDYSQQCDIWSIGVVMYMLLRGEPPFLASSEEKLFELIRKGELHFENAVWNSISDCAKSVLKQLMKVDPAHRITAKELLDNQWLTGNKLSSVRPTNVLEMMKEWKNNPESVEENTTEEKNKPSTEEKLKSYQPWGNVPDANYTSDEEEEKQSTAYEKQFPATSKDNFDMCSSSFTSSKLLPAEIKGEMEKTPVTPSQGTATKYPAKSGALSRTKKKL
NOMO-1 viab: NOMO-1 AML cell viability reduction, primary screen, STK33 inhibitor project, CellTiter-Glo luminescence; NOMO-1 AML viability, 72 h; inhibition, % (no concentration beside the values); 37,000 tested, 7.5% active; in the data active = inhibition above about 80%; inconclusive = no clear call, values can overlap the other calls
A number is an active result; 0 = inactive; ? = inconclusive; - = no result given. Only a selection was taken, and hits are over-represented in it overall.

SMILES | PD-1 reverse act | STK33 kin inh | NOMO-1 viab
COc1ccc(NC(=O)Nc2ccc3c(c2)CC(=O)N([C@@H](C)CO)C[C@H](C)[C@H](CN(C)S(=O)(=O)c2ccc(C)cc2)O3)cc1 | - | - | 128
Cc1c(Cl)cccc1NC(=O)CSc1nccc(=O)[nH]1 | 0 | 0 | 0
O=C(/C=C/c1ccccc1)CC(O)(c1ccccc1)C(F)(F)F (stereo unspecified) | 0 | 0 | 122
C[C@H]1CN([C@@H](C)CO)C(=O)Cc2cc(NC(=O)CCC(F)(F)F)ccc2O[C@@H]1CN(C)Cc1ccc(C(=O)Nc2ccccc2N)cc1 | 0 | - | 0
Cc1ccc(-c2nnc(SCC(=O)c3ccccc3)n2-c2ccccc2)cc1Cl | 0 | 0 | 0
O=C(COc1cccc(NC(=O)c2ccccc2Cl)c1)c1ccc(F)cc1 | 0 | 0 | 0
Cc1ccnc(SCC(=O)Nc2cccc(C(F)(F)F)c2)n1 | 0 | 0 | 0
O=C1CC(c2nc3ccccc3n2CCCOc2ccccc2)CN1c1ccccc1 (stereo unspecified) | - | 0 | 0
Cc1cc(S(=O)(=O)Nc2ccc(C(=O)O)cc2)c(C)c(S(=O)(=O)c2ccc(Cl)cc2)c1 | 0 | 0 | 0
C[C@@H]1CN([C@@H](C)CO)C(=O)c2cccc(NS(=O)(=O)c3ccc(F)cc3)c2O[C@@H]1CN(C)Cc1ccc(C(=O)Nc2ccccc2N)cc1 | 0 | - | 129
COc1cc(CSc2nnnn2-c2ccc(C)cc2C)cc(OC)c1OC | 0 | - | 0
CS/C(NC1CCCCC1)=C(/C#N)S(=O)(=O)c1ccc(Cl)cc1 | 0 | - | 0
CCn1c(SCC(=O)Nc2cccc(Cl)c2Cl)nc2ccccc2c1=O | 0 | - | 0
Cc1ccc(S(=O)(=O)N(C)C[C@H]2Oc3ccc(NC(=O)Nc4ccc(C(F)(F)F)cc4)cc3CC(=O)N([C@H](C)CO)C[C@H]2C)cc1 | 0 | 0 | 115
COc1cc(OC)c(C(O)C(C)O)cc1OC (stereo unspecified) | 0 | 0 | 89.6
Cc1cc(C(F)(F)F)c2c(n1)sc1c(=O)[nH]c(C)nc12 | 0 | - | 0
NCCCCNS(=O)(=O)c1ccc2ccccc2c1 | 0 | 0 | 0
Cc1cc(C(=O)Nc2cccc3c2O[C@@H](CN(C)Cc2ccc(C(=O)Nc4ccccc4N)cc2)[C@@H](C)CN([C@H](C)CO)C3=O)n(C)n1 | 0 | - | ?
C=CCn1c(SCC(N)=O)nnc1-c1ccc(Br)cc1 | 0 | 0 | 0
COc1ccc(C#Cc2ccc3c(c2)[C@]2(C(=O)N3)[C@H](c3ccccc3OCCO)N3[C@H](c4ccccc4)[C@H](c4ccccc4)OC(=O)[C@H]3[C@@H]2C(=O)N2CCN(c3ncccn3)CC2)cc1 | - | 0 | -
C[C@H]1CN([C@@H](C)CO)C(=O)c2cc(NS(=O)(=O)c3ccc(Cl)cc3)ccc2O[C@@H]1CN(C)Cc1ccc(C(=O)Nc2ccccc2N)cc1 | 0 | - | 0
CCC(Sc1nc2ccccc2o1)C(=O)Nc1cccc2ccccc12 (stereo unspecified) | 0 | 0 | 0
CCc1ccccc1NC(=O)CSc1nc2ccc(C(=O)c3ccccc3)cc2[nH]1 | 0 | 0 | 0
COc1ccc(S(=O)(=O)Nc2ccc3c(c2)CC(=O)N([C@@H](C)CO)C[C@H](C)[C@@H](CN(C)CC2CCCCC2)O3)cc1 | - | 0 | 108.8
CC1(C)CC[C@]2(C(=O)O[C@@H]3O[C@H](CO)[C@@H](O)[C@H](O)[C@H]3O)CC[C@]3(C)C(=CCC4[C@@]5(C)C[C@@H](O)[C@H](O)[C@](C)(CO)C5CC[C@]43C)C2[C@@H]1O (stereo partly specified) | 0 | 0 | 120
SMILES | PD-1 reverse act | STK33 kin inh | NOMO-1 viab
C[C@@H]1CN([C@H](C)CO)C(=O)c2cc(NC(=O)Nc3ccc4c(c3)OCO4)ccc2O[C@@H]1CN(C)S(=O)(=O)c1ccc(F)cc1 | 0 | - | 95
C[C@H]1CN([C@@H](C)CO)C(=O)c2cccc(NS(=O)(=O)c3ccc(F)cc3)c2O[C@@H]1CN(C)Cc1ccc(C(=O)Nc2ccccc2N)cc1 | 0 | - | 94
O=C1C(=O)N(CCc2ccccc2)C(c2ccco2)C1C(=O)c1cc2ccccc2o1 (stereo unspecified) | 0 | 0 | 0
COc1ccc(C2CC(=O)c3ccc(OC)cc3O2)cc1 (stereo unspecified) | - | 0 | 0
O=C(COc1ccccc1Cl)Nc1ccc2oc(-c3ccccc3Br)nc2c1 | 0 | 0 | 0
C[C@@H]1CN([C@@H](C)CO)C(=O)c2cc(NC(=O)Nc3ccc4c(c3)OCO4)ccc2O[C@@H]1CN(C)Cc1ccc(C(F)(F)F)cc1 | 0 | 0 | 90.5
CS(=O)(=O)CCC(C(=O)N1CCCCC1)N1C(=O)c2cc(Cl)c(Cl)cc2C1=O (stereo unspecified) | 0 | 0 | 0
Cc1cc(-c2ccccc2)nc2c1/C(=N\O)CC(C)(C)C2 | 0 | - | 101
C[C@@H]1CN([C@H](C)CO)C(=O)c2cc(NC(=O)Nc3ccc4c(c3)OCO4)ccc2O[C@H]1CN(C)Cc1ccc(Oc2ccccc2)cc1 | 0 | 0 | 0
OCCCNc1ncnc2oc(-c3ccccc3)c(-c3ccccc3)c12 | - | 31.8 | 0
